D2 ag-1: human D2 receptor agonism in beta-arrestin assay; DiscoveRx PathHunter D2 beta-arrestin, luminescence, 90 min; 100% = 57 uM dopamine signal; activation, % (concentration not given with the values); 0.084% of 360,000 active; AID 624465; in the data active = activation above about 40%; inconclusive = between about 15% and that limit
Target sequence (P14416 whole entry, looked up): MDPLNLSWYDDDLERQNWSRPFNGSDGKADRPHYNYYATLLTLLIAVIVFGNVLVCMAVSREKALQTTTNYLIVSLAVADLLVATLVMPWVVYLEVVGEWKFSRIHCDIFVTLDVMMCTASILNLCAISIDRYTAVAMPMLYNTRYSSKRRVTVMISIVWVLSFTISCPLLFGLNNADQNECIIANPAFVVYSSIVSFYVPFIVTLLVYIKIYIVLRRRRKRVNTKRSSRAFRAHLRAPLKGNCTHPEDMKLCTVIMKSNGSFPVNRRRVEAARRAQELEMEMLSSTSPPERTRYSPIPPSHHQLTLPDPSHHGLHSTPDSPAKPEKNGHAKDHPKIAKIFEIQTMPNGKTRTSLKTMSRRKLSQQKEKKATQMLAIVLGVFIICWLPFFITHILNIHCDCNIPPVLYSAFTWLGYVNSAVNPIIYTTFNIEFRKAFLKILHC
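Agonist mode: compounds alone added to overnight-plated D2 PathHunter cells for 90 min at 37 C, with 57 uM final dopamine (EC100) defining full response. Beta-arrestin recruitment detected by chemiluminescent reagent, read after 1 h at ambient temperature.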
D2 PAM-1: positive allosteric modulators of human D2 dopamine receptor | P14416 | potentiation, % at 10 µM | HEK293 T-REx D2, calcium flux, EC20 dopamine potentiation | 0.34% of 340,000 active;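 active = potentiation over 3 SD above the plate norm, cut at about 30% in these data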
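Cells plated with tetracycline inducer and held overnight at 30 C; calcium dye loaded 30–90 min at room temperature; baseline taken, compound added and read 180 s; EC20 dopamine then added and read 180 s.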
D2 ag-2: activates the human D2 dopamine receptor; P14416; HEK293 T-REx D2 cells, calcium flux agonist mode; activation, % at 2 µM; 0.53% of 340,000 active;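 active = activation over 3 SD above normal in the single-dose calcium agonist read, cut at about 30% in these data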
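Tetracycline-induced HEK293 Trex cells with D2 receptor force-coupled to calcium signaling, plated overnight at 30 C and loaded with no-wash calcium dye. Calcium flux read kinetically for 180 s after compound addition; responses flag agonists.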
D2 PAM-2: potentiates the human D2 dopamine receptor allosterically. AID 624464. potentiation, % (concentration not given with the values). DiscoveRx D2 beta-arrestin cells, luminescence, 90 min; 100% = 57 uM dopamine signal. 0.23% of 360,000 active; in the data active = potentiation above about 50%; inconclusive = mostly about 30% to 49%
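PathHunter D2 cells, attached overnight at 37 deg C, received compound in DMSO plus dopamine at EC20 (50 nM final) for 90 min at 37 deg C. Beta-arrestin recruitment was read as luminescence after 1 h with detection reagent at ambient temperature.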
D2 antag: D2 dopamine receptor (human) antagonism; P14416; inhibition, % at 10 µM; HEK293 TREx D2 cells, calcium flux, dopamine EC80; 2% of 340,000 active; in the data active = inhibition above about 30%; inactive = below that, where a call was filed
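Antagonism is scored as inhibition of an EC80 dopamine-evoked calcium signal in a force-coupled, tetracycline-inducible HEK293 T-REx D2 line, with compound present 180 s before agonist.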
D3 arrestin ag: activates human D3 dopamine receptor beta-arrestin recruitment. shares compounds with D2 ag-2. DiscoveRx D3 beta-arrestin cells, luminescence, 90 min. Potency, µM (top dose mostly 76.9 µM), actives largely listed as activators. 4% of 2,300 active; also: nearly all actives have a fitted effect of over 70% in size
D2 ag-3: D2 receptor agonism, beta-arrestin counterscreen; shares compounds with D2 ag-2; DiscoveRx PathHunter D2 beta-arrestin, luminescence, 90 min; response scale: percent relative to full dopamine signal; Potency, µM (doses to about 76.9 µM), most hits filed as activators; 5.9% of 2,300 active; AID 720507; also: nearly all actives have a fitted effect of over 70% in size
A number is an active result; ! = not confirmed by another sample. A selection: hits, their analogues and other compounds. The true share with any hit is near 2.4%. Unless noted, calls follow the shape of the dose curve; as a rule, active = well fitted activation curve with a large enough effect; inconclusive = small, poorly fitted or top-dose-only effect; inactive = flat fitted curve, though single readings scatter.

How did C=C[C@@H]1C2=CCOC(=O)C2=CO[C@H]1O[C@@H]1O[C@H](CO)[C@@H](O)[C@H](O)[C@H]1O do in these assays?
D2 ag-1: inactive; D2 PAM-1: inactive; D2 ag-2: inactive; D2 PAM-2: inactive; D2 antag: inactive; D3 arrestin ag: inactive; D2 ag-3: inactive

How did CCC(C(=O)Nc1ccccc1F)N1C(=O)CN=C(c2ccccc2)c2ccccc21 (stereo not drawn) do in these assays?
D2 PAM-1: inactive; D2 ag-2: inactive

What do the screens show for `CC[C@@H](CO)NC(=O)[C@@H]1C=C2c3cccc4[nH]cc(c34)C[C@H]2N(C)C1`?
D2 ag-1: 42; D2 PAM-2: inconclusive

How did N#CC1=C(N)Oc2c(c(=O)oc3ccccc23)C1c1ccncc1 (stereo not drawn) do in these assays?
D2 ag-1: inactive; D2 PAM-1: inactive; D2 ag-2: inactive; D2 PAM-2: inactive; D2 antag: inactive

How did COC(=O)C1=C(c2c(C)noc2C)C[C@@H]2CC[C@H]1N2C(=O)NC(C)C do in these assays?
D2 ag-1: inactive; D2 PAM-1: inactive; D2 ag-2: inactive; D2 PAM-2: inactive; D2 antag: 42; D3 arrestin ag: inactive; D2 ag-3: inactive

How did Cc1cccc(Cn2cccc(C(=O)Nc3nnc(C)s3)c2=O)c1 do in these assays?
D2 PAM-1: inactive; D2 ag-2: inactive

What do the screens show for `COc1ccccc1OCCCn1cc(C(=O)c2ccco2)c2ccccc21`?
D2 ag-1: inactive; D2 PAM-1: inactive; D2 ag-2: inactive; D2 PAM-2: inactive; D2 antag: inactive

Results for CC(=O)c1cccc(OCC(O)CN2CC=C(c3ccccc3)CC2)c1 (stereo not drawn) ?
D2 ag-1: 42; D2 PAM-1: inactive; D2 ag-2: 79; D2 PAM-2: 51; D2 antag: 80; D3 arrestin ag: inconclusive; D2 ag-3: inconclusive

Results for CN1CCN(c2c(F)cc([N+](=O)[O-])c(N)c2Br)CC1 ?
D2 ag-1: inactive; D2 PAM-1: inactive; D2 ag-2: inactive; D2 PAM-2: inactive; D2 antag: 35

Results for CC(=O)N1CCC2(CC1)CC(=O)c1cc(OCC(=O)N3CCC4(CC3)OCCO4)ccc1O2 ?
D2 ag-1: inactive; D2 PAM-1: 31; D2 ag-2: inactive; D2 PAM-2: inactive; D2 antag: inactive

Results for CCN(CC)S(=O)(=O)c1cc(NC(=O)C(C)N2CC=C(c3ccccc3)CC2)ccc1C (stereo not drawn) ?
D2 ag-1: inconclusive; D2 PAM-1: inactive; D2 ag-2: 44; D2 PAM-2: inactive; D2 antag: inactive; D3 arrestin ag: inactive; D2 ag-3: inconclusive

What do the screens show for `CCCCn1c(O)c(/C=N/N2CCOCC2)c(=O)[nH]c1=S`?
D2 ag-1: inactive; D2 PAM-1: inactive; D2 ag-2: inactive; D2 PAM-2: inactive; D2 antag: inactive

Results for CN1CSC(=S)N(C)C1 ?
D2 ag-1: inactive; D2 PAM-1: inactive; D2 ag-2: inactive; D2 PAM-2: inactive; D2 antag: 42

How did Nc1c([N+](=O)[O-])cc(F)c(N2CCNCC2)c1Br do in these assays?
D2 ag-1: inactive; D2 PAM-1: inactive; D2 ag-2: inactive; D2 PAM-2: inactive; D2 antag: inactive

Results for CCN(CC)C(=O)N[C@H]1C[C@@H]2c3cccc4[nH]cc(c34)C[C@H]2N(C)C1 ?
D2 ag-1: inconclusive; D2 PAM-1: inactive; D2 ag-2: 83; D2 PAM-2: inactive; D2 antag: 83; D3 arrestin ag: inconclusive; D2 ag-3: 0.002µM

How did Cc1cccc(NC(=O)Cn2cc(C(=O)c3ccccc3)c3ccccc32)c1 do in these assays?
D2 PAM-1: inactive; D2 ag-2: inactive

What do the screens show for `NCCCN1CCN(c2ccccc2)CC1`?
D2 ag-1: inconclusive; D2 PAM-1: inactive; D2 ag-2: inactive; D2 PAM-2: inactive; D2 antag: 95; D3 arrestin ag: inactive; D2 ag-3: inactive

How did CCCN1CCc2cccc3c2[C@H]1Cc1ccc(O)c(O)c1-3 do in these assays?
D2 ag-1: 121; D2 PAM-2: 136

Results for Cc1cc(OCC(=O)N2CCN(CCc3ccncc3)CC2)cc(C)c1Cl ?
D2 PAM-1: inactive

What do the screens show for `CN1C[C@H](CO)C[C@@H]2c3cccc4[nH]cc(c34)C[C@H]21`?
D2 ag-1: inconclusive; D2 PAM-1: inactive; D2 ag-2: 84; D2 PAM-2: 53; D2 antag: 96; D3 arrestin ag: inconclusive; D2 ag-3: inconclusive

Results for COc1c2c(cc3c1OCO3)CC[N+](C)=C2 ?
D2 ag-1: inactive; D2 PAM-1: inactive; D2 ag-2: inactive; D2 PAM-2: inactive; D2 antag: inactive; D3 arrestin ag: inactive; D2 ag-3: inactive

Results for O=C(Nc1ccccc1)Oc1ccccc1 ?
D2 ag-1: inactive; D2 PAM-1: inactive; D2 ag-2: inactive; D2 PAM-2: inactive; D2 antag: inactive

Results for O=S(=O)(c1ccc(Cl)cc1)N1Cc2ccccc2-n2nncc2C1 ?
D2 ag-1: inactive; D2 PAM-2: inactive

What do the screens show for `CN1CC(C(=O)c2ccccc2)C(c2ccccc2)C1` (stereo not drawn)?
D2 ag-1: inactive; D2 PAM-1: inactive; D2 ag-2: inactive; D2 PAM-2: inactive; D2 antag: 35

What do the screens show for `Cc1cccc(N=C2c3cc([N+](=O)[O-])ccc3-c3c2cc([N+](=O)[O-])cc3[N+](=O)[O-])c1`?
D2 ag-1: inactive; D2 PAM-2: 109

How did COc1ccccc1N1CCN(Cc2cnc(-c3ccccc3)[nH]2)CC1 do in these assays?
D2 ag-1: inactive; D2 PAM-1: inactive; D2 ag-2: inactive; D2 PAM-2: inactive; D2 antag: 57

What do the screens show for `CCOC(=O)C1(CCc2ccccc2)CCN(Cc2cccc3cnccc23)CC1`?
D2 ag-1: inactive; D2 PAM-1: inactive; D2 ag-2: inactive; D2 PAM-2: inactive; D2 antag: inactive

What do the screens show for `COc1ccc(NC(=O)CN2C(=O)CN=C(c3ccccc3)c3ccccc32)c(OC)c1`?
D2 PAM-1: inactive; D2 ag-2: inactive

How did COC(=O)C1=C(c2ccc(-c3ccccc3)c(F)c2)C[C@@H]2CC[C@H]1N2C(=O)N1CCCCC1 do in these assays?
D2 ag-1: inactive; D2 PAM-1: inactive; D2 ag-2: inactive; D2 PAM-2: inactive; D2 antag: inactive; D3 arrestin ag: inactive; D2 ag-3: inactive

Results for CC(=O)N1CCC2(CC1)CC(=O)c1cc(OCC(=O)N3CCN(C)CC3)ccc1O2 ?
D2 ag-1: inactive; D2 PAM-1: inactive; D2 ag-2: inactive; D2 PAM-2: inactive; D2 antag: inactive
